# Among all 310,000 compounds or so, about 3,800 (1.2%) were called active.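 How the source made its calls: active means ratio B-score over 3 SD below the library mean, with starting fluorescence within 5 SD of its mean; inactive means the rest, inconclusive results apart.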 The list comes from a sample in which actives are over-represented; it also holds similar structures and randomly drawn compounds.
# Target: Potassium channel subfamily K member 9 (Homo sapiens) (UniProt Q9NPC2)
# Assay: blockers of human TASK-3 (KCNK9) channel – HEK293 cells, thallium flux, primary screen (AID 488922);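 on B-score: negative B-score means less thallium flux so channel inhibition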
# Details: HEK293 KCNK9, FluxOR thallium flux fluorescence, at 10 µM; hits give low values
# Potassium channel subfamily K member 9 (Homo sapiens), sequence (Q9NPC2 whole entry, looked up): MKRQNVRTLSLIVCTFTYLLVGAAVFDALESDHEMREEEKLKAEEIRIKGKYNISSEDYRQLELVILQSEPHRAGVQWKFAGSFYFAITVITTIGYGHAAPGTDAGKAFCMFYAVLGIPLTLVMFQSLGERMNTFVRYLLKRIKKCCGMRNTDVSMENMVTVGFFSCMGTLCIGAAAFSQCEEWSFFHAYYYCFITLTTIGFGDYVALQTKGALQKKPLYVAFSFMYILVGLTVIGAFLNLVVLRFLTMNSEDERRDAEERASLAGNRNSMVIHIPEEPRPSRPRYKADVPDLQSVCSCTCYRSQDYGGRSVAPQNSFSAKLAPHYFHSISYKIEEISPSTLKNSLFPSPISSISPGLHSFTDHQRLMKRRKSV
row,SMILES,B-score
1,CCOc1c(OC)cccc1C(=O)NCC1(c2ccccc2)CCCC1,inactive
2,O=C(CSc1ncnc2scc(-c3ccccc3)c12)NCc1ccc2c(c1)OCO2,-6.9 (active)
3,Cc1ccnc(N2C(=O)c3ccccc3C2Nc2ccc3c(c2)OCCO3)c1 (centres undefined),inactive
4,O=C(NCCc1ccccc1)c1ccc2c(c1)N(Cc1ccccc1)CCS2,-9.05 (active)
5,CN1CCN(CC#CCC2(O)c3ccccc3-c3ccccc32)CC1,inactive
6,COc1cccc(NC(=S)N(CCc2c(C)[nH]c3ccccc23)Cc2ccco2)c1,-9.04 (active)
7,CCCOc1ccc2c3c(c(=O)oc2c1OCCC)CCC3,-13.7 (active)
8,CCOC(=O)c1sc(=NC(=O)c2ccc(Br)cc2)n(C)c1C,inactive
9,O=C(NNS(=O)(=O)c1ccc(F)cc1)c1ccc([N+](=O)[O-])cc1Cl,inactive
10,O=C(NCCc1ccc(Cl)cc1)C1CCCN1C(=O)NCc1ccccc1 (centres undefined),inactive
11,CCCCn1c(N)c(N(CCOC)C(=O)c2cccc(S(=O)(=O)N(C)c3ccccc3)c2)c(=O)[nH]c1=O,inactive
12,FC(F)(F)c1cc(-c2cccs2)nc(NCc2ccco2)n1,inactive
13,CCOC(=O)C1=C(C)Nc2sc(C(=O)c3ccc(Br)cc3)c(N)c2C1c1ccc(C(=O)OC)cc1 (centres undefined),-9.37 (active)
14,COc1ccccc1/C=C/C(=O)NC1CC2CCC1C2 (centres undefined),inactive
15,COc1ccc(C2CC(c3cccs3)=NN2C(=O)CSc2nncs2)cc1OC (centres undefined),inactive
16,Cc1nn(CC(=O)NCc2ccccn2)c(C)c1[N+](=O)[O-],inactive
17,CNC1(c2nnnn2-c2c(C)cccc2C)CCOC(C)(C)C1 (centres undefined),inactive
18,Cc1nc2ccccc2nc1N/N=C/c1ccc(O)cc1O,inactive
19,O=C(Nc1ccc(O)cc1)c1ccc(NC(=O)c2ccco2)cc1,inactive
20,Cc1ccc2c(c1)N(CC(=O)N1CCC(O)CC1)C(=O)CO2,inactive
21,O=C(COc1ccc([N+](=O)[O-])cc1Cl)Nn1cnnc1,inactive
22,COc1cccc(CNS(=O)(=O)c2ccc3c(c2)CC(C)N3C(=O)C2CCC2)c1 (centres undefined),inactive

row,SMILES,B-score
1,Cc1ccc(CCNC(=O)C2CCN(S(=O)(=O)N3CCCC3)CC2)cc1,inactive
2,Fc1ccccc1C(c1nnnn1Cc1ccc2c(c1)OCO2)N1CCN(Cc2ccccc2)CC1 (centres undefined),inactive
3,Cc1nc(N2CCN(c3ccccn3)CC2)c2c(C)c(C(=O)Nc3ccc(F)c(Cl)c3)sc2n1,-10.3 (active)
4,Cc1ccccc1NC(=O)COc1cccc2c1CCNC2=O,inactive
5,Oc1ccc(/C=N/Nc2nc(-c3ccccc3F)nc3ccccc23)c(O)c1,-10.4 (active)
6,CC(C)(C)n1nnnc1C(c1cccs1)N(Cc1cccnc1)CC1CCCO1 (centres undefined),inactive
7,CCn1c(Cc2cccs2)nnc1SCC(=O)c1ccc(C)cc1,inactive
8,CCNCCC(=O)N1c2ccccc2Sc2ccc(NC(=O)OCC)cc21,inactive
9,Cc1cc(=O)[nH]c(Nc2cccc(Br)c2)n1,inactive
10,O=C(CSc1ncn[nH]1)NCc1ccc2c(c1)OCO2,inactive
11,CCCC(c1nnnn1C(C)(C)C)N1CCN(Cc2ccccc2)CC1 (centres undefined),inactive
12,O=C(N/C(=C\c1ccc([N+](=O)[O-])cc1)C(=O)N1CCCCC1)c1ccco1,inactive
13,CCCC1=Nc2cc(C(=O)NCc3ccco3)ccc2Sc2ccccc21,-8.7 (active)
14,Cc1c(C(C)(C)O)[nH]c2ccc(C#N)cc12,inactive
15,COCCNC(=O)Cn1cc(C(=O)c2cccs2)c2ccccc21,inactive
16,CN1CC(=O)N=C1N,inactive
17,CC(C)c1c(C(=O)N/N=C/c2ccccc2C(=O)O)nnn1-c1nonc1N,inactive
18,Cc1ccc(S(=O)(=O)NC(C)C(=O)NCc2ccc(Cl)cc2)cc1 (centres undefined),inactive
19,COc1ccc(-c2csc(NC(=O)COC(=O)c3ccc(Br)o3)n2)cc1,inactive
20,COc1cc(C(=O)OC2CCOC2=O)c([N+](=O)[O-])cc1OC (centres undefined),inactive
21,CCOc1ccccc1NC(=S)N1CCN(c2cccc(C)c2C)CC1,-6.79 (active)
22,Fc1ccc2c(c1)C(c1cccnc1)=NNC(c1cccs1)=N2,inactive

row,SMILES,B-score
1,O=C(COC(=O)c1c2c(nc3ccccc13)CCCC2)c1ccc(Br)s1,-9.29 (active)
2,CCCc1nc2c(c(=O)c3ccccc3n2C)c(=O)n1-c1cc(C)cc(C)c1,inactive
3,CC(C)C(=O)Nc1cccc(NC(=S)NC(=O)C(c2ccccc2)c2ccccc2)c1,-14.9 (active)
4,N/C(=N\S(=O)(=O)c1ccc(Cl)cc1)N1CCOCC1,inactive
5,COc1ccc(N(CCC#N)S(=O)(=O)c2ccc(Cl)cc2)cc1,inactive
6,Cc1cc(C)c(SCCc2ccncc2)c(C)c1,inactive
7,CCc1cc(=O)oc2cc(OCC(=O)N3CCCc4ccccc43)ccc12,inactive
8,Cc1ccnc(NC(=O)Cn2ccc([N+](=O)[O-])n2)c1,inactive
9,CCNc1nc(-c2cc3ccccc3o2)cs1,inactive
10,CCCC(=O)Nc1ccccc1N1CCN(C(=O)c2ccccc2)CC1,inactive
11,Cc1ccc(C(=O)N(CC(=O)NC2CCCC2)c2ccc(F)cc2)s1,inactive
12,Cn1ncc2c(N3CCCCC3)nc(NCCCO)nc21,inactive
13,O=C(C1CCN(C2CCN(Cc3ccc4cc(F)ccc4n3)CC2)CC1)N1CCCC1,inactive
14,COc1ccc(-c2cnc(SCCNC(=O)c3ccc4c(c3)OCO4)[nH]2)cc1,inactive
15,COc1ccc(-c2[nH]ncc2/C=N/NC(=O)c2cc(Br)ccc2O)c(OC)c1,inactive
16,COc1ccccc1NC(=O)CSc1nc2sc3c(c2c(=O)n1-c1ccccc1)CCN(C)C3,inactive
17,CCCCN(CCCC)CC(O)Cn1c2ccccc2c(=O)c2ccccc21 (centres undefined),inactive
18,CC(c1ccccn1)N(CCN(C)C)C(=S)Nc1ccccc1F (centres undefined),inactive
19,CN(C(=O)CCN1C(=O)/C(=C/c2ccccc2F)SC1=S)C1CCS(=O)(=O)C1 (centres undefined),inactive
20,Cc1ccc2nc(C)c3c(c2c1)N(c1ccccc1)CC3,inactive
21,O=C(CNC(=O)c1cccnc1)N/N=C/c1cc(Br)c(O)c(Br)c1,inactive
22,Fc1cccc(Cl)c1CSc1ccc(-c2ccco2)nn1,-14.1 (active)

row,SMILES,B-score
1,O=C(COC(=O)c1ccccc1NC(=O)c1ccco1)Nc1ccc2c(c1)OC(F)(F)O2,-8.01 (active)
2,Fc1ccc(/C=N/Nc2nc(-c3cccnc3)nc3ccccc23)cc1,inactive
3,Cc1ccc(S(=O)(=O)/N=C(/NC(=S)Nc2c(C)n(C)n(-c3ccccc3)c2=O)c2ccccc2)cc1,inactive
4,O=C(O)c1ccccc1C(=O)Nc1ccccc1[N+](=O)[O-],inactive
5,COc1ccc(N2CCN(C3CCCCC3NS(=O)(=O)c3ccccc3)CC2)cc1 (centres undefined),inactive
6,CC[C@]1(c2ccccc2OC)C(=O)N(C(=O)OC)N1C(=O)OC,inactive
7,c1ccc(C(c2ccccc2)N2CCN(Cc3nnnn3C3CCCCC3)CC2)cc1,-14.6 (active)
8,COc1cc(C(=O)NCc2cc3cc(Cl)ccc3n2C)cc(OC)c1OC,inactive
9,O=C(Nc1ccc2c(c1)OCCO2)c1ccoc1,inactive
10,CCCN1C(=O)C(Cc2nc3ccccc3c(=O)n2-c2ccccc2)c2cc(C)ccc21 (centres undefined),-9.54 (active)
11,O=C(/C=C/c1cccs1)c1cc(Cl)ccc1OC(=O)N1CCOCC1,inactive
12,CCCCN(C(=O)COc1ccc(NC(C)=O)cc1)C1CCS(=O)(=O)C1 (centres undefined),inactive
13,CNC(=O)c1sc(Nc2ccc(OCc3ccccc3)cc2)nc1C,inactive
14,CCCC1NC(=S)NC(C)=C1C(C)=O (centres undefined),inactive
15,CC(=O)Nc1ccc(SCC(=O)Nc2ccccc2Oc2ccccc2)cc1,inactive
16,Cn1c(=O)n(C)c2cc(C(=O)Nc3ccc(Br)cc3)ccc21,inactive
17,COc1ccccc1N1CCN(c2ncnc3sc(C)c(-c4ccccc4)c23)CC1,-16.5 (active)
18,Cc1ccc(C(=O)OCC(=O)N2CC(C)CC(C)C2)cc1S(=O)(=O)N1CCCCC1 (centres undefined),inactive
19,Fc1ccc(Cn2nnnc2C(c2cccs2)N2CCCCCC2)cc1 (centres undefined),-13.1 (active)
20,Cc1cc(C)nc(SCC(=O)c2ccc(Cl)cc2)n1,inactive
21,COc1ccc(-c2n[nH]c(C)c2-c2ccccc2OC)c(O)c1,inactive
22,COc1ccc(OC)c(C(=O)c2coc3ccc(O)c(CN4CCOCC4)c23)c1,inactive

row,SMILES,B-score
1,COc1ccc(NC(=O)c2sc3nc(C)nc(N4CCN(c5ccccn5)CC4)c3c2C)c(OC)c1,inactive
2,Cc1ccc(CN(Cc2cccnc2)C(=S)Nc2cc(Cl)ccc2C)cc1,-7.5 (active)
3,O=C(Nc1ccc(S(=O)(=O)Nc2ccccn2)cc1)c1ccccc1,inactive
4,COc1ccc2[nH]c(=O)c(CN(Cc3nnnn3CCc3ccccc3)CC3CCCO3)cc2c1 (centres undefined),inactive
5,O=C(Nc1ccc(Cl)cc1)C1c2cccc[n+]2CC(=O)N1Cc1ccc2c(c1)OCO2 (centres undefined),inactive
6,O=C(NCc1ccco1)c1ccc(NS(=O)(=O)c2cccc([N+](=O)[O-])c2)cc1,-8.56 (active)
7,CCCCc1cc(=O)oc2c(C)c(OCC(=O)N3CCC(C(N)=O)CC3)ccc12,inactive
8,CS(=O)(=O)N(CC(=O)Nc1ccc(Cl)c(Cl)c1)C1CCCCC1,-7.01 (active)
9,O=C(COc1ccc(Cl)cc1Cl)NCCCNC(=O)c1cnccn1,inactive
10,CN(C(=O)CSc1nc(C2CC2)nc2ccccc12)c1nc(-c2ccccc2)cs1,inactive
11,O=C(NNc1c2ccccc2nc2ccccc12)c1cc2ccccc2cc1O,-7.49 (active)
12,N#Cc1nc(Cc2cccc3ccccc23)oc1NCc1ccc2c(c1)OCO2,-11.2 (active)
13,COc1ccc(CN(C)C(=O)CC(c2ccccc2)c2ccccc2)cc1,inactive
14,Cc1ccc(NC(=O)NC(=O)c2ccccc2)cc1F,inactive
15,O=C(CCSCCc1ccccn1)Nc1nccs1,inactive
16,CC(NCC(=O)Nc1cc(Cl)cc(Cl)c1)c1ccccc1 (centres undefined),inactive
17,O=C(NC1CCC(O)CC1)c1ccccc1OCc1ccc(F)cc1 (centres undefined),inactive
18,Cn1nc(-c2ccc(Cl)cc2)c2cc(C(=O)NCc3ccco3)sc21,inactive
19,O=C(CNCCC1=CCCCC1)Nc1ccccc1N1CCCCCC1,-8.91 (active)
20,O=C(Nn1c(-c2ccc(Cl)cc2)nc2ccccc2c1=O)c1cccnc1Cl,inactive
21,Brc1ccc(-c2csc(N/N=C/c3ccc4c(c3)OCO4)n2)cc1,inactive

# Source: PubChem BioAssay AID488922 (Johns Hopkins Ion Channel Center, 2010)
